Bioassay records deposited in PubChem BioAssay by several laboratories.
A selection: hits, their analogues and other compounds. The true share with any hit is near 1.5%.
NOD2 RIPK2 PPI: NOD2-RIPK2 binding disruptors in cells, primary screen, fluorescence, CHO cells, BLA complementation | inhibition, % at 4.98 µM | 360,000 compounds, 0.38% hits | CCF4 ratio; in the data active means inhibition above about 21%;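 further: 0% = vehicle only and 100% = reference blocker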
Target sequence (O43353 whole entry, looked up): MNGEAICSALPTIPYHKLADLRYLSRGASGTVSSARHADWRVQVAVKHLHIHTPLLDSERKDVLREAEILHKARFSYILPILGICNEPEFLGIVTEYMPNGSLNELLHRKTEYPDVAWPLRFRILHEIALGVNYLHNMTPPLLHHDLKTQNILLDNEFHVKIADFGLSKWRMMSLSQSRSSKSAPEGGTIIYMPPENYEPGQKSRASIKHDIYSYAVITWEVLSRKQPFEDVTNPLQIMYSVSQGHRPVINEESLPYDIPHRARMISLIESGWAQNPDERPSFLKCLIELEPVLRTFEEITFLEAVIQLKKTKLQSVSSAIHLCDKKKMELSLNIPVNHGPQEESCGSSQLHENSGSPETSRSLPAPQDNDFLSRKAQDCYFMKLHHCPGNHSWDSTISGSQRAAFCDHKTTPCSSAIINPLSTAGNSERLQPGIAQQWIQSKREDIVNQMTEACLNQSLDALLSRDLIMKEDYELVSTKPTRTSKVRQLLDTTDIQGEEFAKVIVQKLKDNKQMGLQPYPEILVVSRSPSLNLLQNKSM
NTR1 agonist: agonists of human NTR1, primary screen, imaging, U2OS cells, beta-arrestin-GFP, high content; activation, % at 20 µM; Neurotensin receptor type 1 (Homo sapiens), P30989; 330,000 compounds, 0.17% hits; NTR1-U2OS beta-arrestin-GFP spot imaging, agonist mode;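 active means activation at or above 40% of the spot to cytoplasm intensity ratio, with at least 20 cells analyzed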;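 further: 0% = DMSO without peptide and 100% = 100 nM NTR1 peptide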
TLR9-MyD88 block: inhibitors of TLR9-MyD88 association in cells, primary screen, cell-based, CHO, BLA complementation, fluorescence; Toll-like receptor 9 (Homo sapiens) + Myeloid differentiation primary response protein …; CCF4 FRET ratio; inhibition, % at 4.98 µM; 340,000 compounds, 0.21% hits; AID 504734, 2011;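 active means inhibition above the mean over all tested compounds plus 3 SD, cut at about 21% in these data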;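 further: 0% = DMSO only wells and 100% = clavulanate BLA inhibitor control wells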
ABHD5 PLIN5 PPI: ABHD5-PLIN5 interaction inhibitors, primary screen, cell lysate, split luciferase complementation, luminescence; Perilipin-5 (Homo sapiens) + 1-acylglycerol-3-phosphate O-acyltransferase ABHD5 (Homo …; Split G. princeps luciferase complementation, 4 h; AID 602281, 2012; inhibition, % at 4 µM; 360,000 compounds, 0.78% hits;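 active means inhibition above the mean inhibition across every tested compound plus 3 SD, cut at about 22% in these data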;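 further: 0% = DMSO only wells and the 100% control is not disclosed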
TLR4-MyD88 BLA: inhibitors of TLR4-MyD88 association in cells, primary screen, cell-based, HeLa CL3-4, BLA complementation, FRET ratio; inhibition, % at 8.4 µM; Toll-like receptor 4 (Homo sapiens) + Myeloid differentiation primary response protein …; AID 861, 2007; HeLa CL3-4 TLR4/MyD88 BLA complementation; 200,000 compounds, 0.18% hits; in the data active means inhibition above about 25%;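 further: 0% = vehicle and 100% = reference inhibitor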
B2AR ag: beta2AR agonists driving receptor internalization, primary screen, cell-based, FAP fluorogen, flow cytometry; Am2.2-beta2AR cells; response, % (concentration not given with the values); 340,000 compounds, 0.43% hits; AID 504454, 2011;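 active means response above a set limit, near 3 SD of response in nonfluorescent compounds, cut at about 42% in these data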
ABHD5 PLIN5 conf: ABHD5-PLIN5 interaction inhibitors, confirmation, biochemical, luminescence; shares compounds with ABHD5 PLIN5 PPI; inhibition, % at 4 µM; 2,200 compounds, 67% hits; AID 651612, 2012; in the data active means inhibition above about 23%;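 further: 0% = DMSO vehicle wells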
HNF4 counter: HNF4 dimerization inhibitors, counter-screen for ABHD5-PLIN5 interaction inhibitor project, biochemical, split-luciferase complementation, luminescence; shares compounds with ABHD5 PLIN5 PPI; inhibition, % at 4 µM; 2,200 compounds, 77% hits; AID 651674, 2012;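 active means mean inhibition across replicate wells exceeding the computed hit threshold, cut at about 13% in these data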;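 further: light from luciferase halves that rejoin when HNF4 fusion proteins dimerize; 0% = DMSO only wells and the 100% control is not given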
* hit, by the source's call; x = no result given.

SMILES	NOD2 RIPK2 PPI	NTR1 agonist	TLR9-MyD88 block	ABHD5 PLIN5 PPI	TLR4-MyD88 BLA	B2AR ag	ABHD5 PLIN5 conf	HNF4 counter
COc1ccc(OC)c2sc(Cl)nc12	-1.9	-0.4	-12.2	109.4*	-11.5	-8.1	2.9	1.5
NNC(=O)c1oc2nc(-c3ccco3)cc(-c3ccco3)c2c1N	-0.6	1.2	x	-9.3	x	-6.4	x	x
O=C(Nc1ccc2c(c1)OCO2)c1cc(C2CCCCN2S(=O)(=O)Cc2ccccc2)on1 (centres undefined)	13.8	x	x	5.4	x	x	x	x
COc1ccc(C(=O)c2ccc(Br)cc2)cc1	-4.3	0.9	0.9	-6.9	0.7	-5.6	x	x
O=C(CC(Sc1ccc(Br)cc1)C(=O)O)c1ccc(F)cc1 (centres undefined)	-16.1	4.7	-10.5	66.1*	x	6.8	41.5*	79.6*
Cc1cc(N2CCCC2)c(F)cc1/C=C\[N+](=O)[O-]	-8.7	x	-0.3	47.0*	24.7	19.1	97.2*	95.0*
Cc1ccc(N2C(=O)c3cccc4c([N+](=O)[O-])ccc(c34)C2=O)c2cccnc12	13.4	-3.5	8.5	0.9	x	17.5	x	x
N#Cc1ccccc1OCC(=O)OCC(=O)c1ccc[nH]1	-6.8	-1.6	-10.8	2.9	x	-3.2	x	x
O=C(/C=C/c1ccccn1)c1cc(Cl)cc(Cl)c1O	3.7	12.1	-2.6	23.4*	x	32.1	45.4*	30.9*
COC(=O)C(=Cc1ccc(-c2ccsc2C(=O)OC)o1)C(=O)OC	9.3	0.9	-6.5	23.3*	x	0.2	24.0*	37.1*
Cc1cc(C)c2sc(N(CCCN(C)C)C(=O)CN3C(=O)c4ccccc4C3=O)nc2c1	-6.2	3.8	-0.1	24.1*	15.4	-2.7	13.7	4.2
Cc1ccc(NC(=O)CSc2nnc(-c3ccco3)c(-c3ccco3)n2)cc1	-4.0	-1.0	-4.0	27.1*	-2.2	4.2	93.9*	65.0*
O=C(/C=C/c1ccc2c(c1)OCO2)c1cccnc1	-16.5	0.9	1.4	27.9*	x	3.0	63.4*	53.8*
CCOc1ccc(C(C)=O)cc1N1C(=O)C2C3C=CC(C3)C2C1=O (centres undefined)	1.3	-0.5	3.5	-2.7	1.6	7.2	x	x
CN(C)N1C(=O)c2c(Cl)c(Cl)c(Cl)c(Cl)c2C1=O	-1.6	x	1.1	5.1	x	8.6	x	x
O=C(Nc1ccc(Cl)cc1Cl)c1ccc2c(c1)OCCO2	-14.1	-1.2	-2.8	5.2	x	-1.9	x	x
CC(=O)NCCNc1nc2cc(-c3ccc4c(ccn4C)c3)sc2c(=O)n1C	-7.2	x	x	3.7	x	x	x	x
C=CCn1c(SCC(=O)NCCCC(=O)OCC)nc2scc(-c3ccco3)c2c1=O	-2.2	-0.7	4.1	30.5*	-6.8	-0.7	6.9	13.2*
CC1(C(=O)Nc2cccc(NS(C)(=O)=O)c2)CCN1Cc1ccccc1OC(F)F (centres undefined)	-4.1	x	x	4.8	x	x	x	x
C#CCOCCOCCOCCNc1nc(N2CCN(C(=O)CCCCCCCCCCNC(=O)[C@@H](CCSC)n3cc(CCO)nn3)CC2)nc(N2CCN(C(=O)CCCCCCCCCCNC(=O)[C@H](CO)n3cc(CCCCCN)nn3)CC2)n1	7.7	-0.6	1.3	45.9*	x	19.0	12.5	1.4
C=CCn1c(SCC(=O)N2CCOCC2)nc2scc(-c3ccco3)c2c1=O	0.6	1.7	3.7	32.9*	12.7	-0.9	23.3*	48.5*
Cc1ccc(N2CCN(C(C(=O)Nc3c(C)cccc3C)c3cc4ccccc4o3)CC2)cc1 (centres undefined)	-0.7	x	x	-7.7	x	x	x	x
CN(C)/C=C(\C#N)c1nc2ccccc2[nH]1	-2.9	-0.1	11.1	-4.0	7.1	-9.1	x	x
Cn1cnc([N+](=O)[O-])c1S(=O)(=O)c1ccc(Cl)cc1	18.7	x	-0.3	48.9*	1.4	14.7	74.8*	98.2*
CCN(CC)C(=O)c1sc2nc(-c3cccs3)cc(-c3ccc(Cl)cc3)c2c1N	-9.0	4.1	18.3	-10.7	6.8	-87.9	x	x
Cc1ccc(C2CC(c3cccs3)=NN2C(=O)c2ccc(Br)o2)cc1 (centres undefined)	-2.1	5.2	-0.3	24.6*	-0.7	1.2	45.0*	58.3*
CCOC(=O)C1(CCc2ccccc2)CCN(C(=O)c2ccoc2)CC1	-7.0	-0.2	5.6	2.0	-20.4	-4.5	x	x
O=C(Nc1ccc2c(c1)OCCO2)C(c1ccnc2ccccc12)n1c(=O)c(-c2ccco2)nc2ccccc21 (centres undefined)	-0.3	x	x	50.3*	x	x	25.9*	7.3
CC(=O)c1ccc(OCc2cn(CC(=O)c3ccc(O)cc3)nn2)cc1	-3.4	x	0.4	23.5*	x	-3.5	20.4	23.7*
N#Cc1c(NCCCO)nc(-c2ccco2)c2c1CCCC2	-10.5	5.6	1.4	34.6*	-0.4	12.1	15.2	21.4*
